Screening data: PubChem, The Scripps Research Institute Molecular Screening Center
Shown are actives, neighbours in structure and some others; about 3.5% of the full set was active somewhere.
TEAD-YAP inh = TEAD-YAP interaction inhibition; inhibition, % at 9.12 µM; AID 1259422; HEK-TIYL cells, TEAD-Gal4/YAP UAS-luciferase luminescence; actives 1.4% (n = 640,000); in the data active = inhibition above about 32%
MITF primary = blocks human microphthalmia-associated transcription factor; actives 0.91% (n = 650,000); AlphaScreen MITF homodimerization, bead proximity signal; inhibition, % at 2.6 µM; AID 1259374; O75030; in the data active = inhibition above about 50%
Target sequence (O75030 whole entry, looked up): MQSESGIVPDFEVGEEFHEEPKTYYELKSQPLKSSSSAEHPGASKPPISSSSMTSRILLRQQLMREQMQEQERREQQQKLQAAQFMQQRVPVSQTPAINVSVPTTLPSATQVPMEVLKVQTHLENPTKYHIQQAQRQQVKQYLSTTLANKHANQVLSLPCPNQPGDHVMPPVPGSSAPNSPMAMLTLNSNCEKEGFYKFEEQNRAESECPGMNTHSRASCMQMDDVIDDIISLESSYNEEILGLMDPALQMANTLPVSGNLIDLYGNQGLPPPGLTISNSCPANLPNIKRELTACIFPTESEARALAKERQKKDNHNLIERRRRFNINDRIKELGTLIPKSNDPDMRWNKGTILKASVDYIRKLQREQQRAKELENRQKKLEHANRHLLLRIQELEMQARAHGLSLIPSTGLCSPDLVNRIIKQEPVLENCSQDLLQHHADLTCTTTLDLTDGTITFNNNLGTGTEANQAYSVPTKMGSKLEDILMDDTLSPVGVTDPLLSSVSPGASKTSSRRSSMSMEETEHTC
FBW7 activator = activators of human E3 ligase FBW7; AlphaScreen FBW7–phospho-cyclin E peptide binding, activator screen; actives 0.13% (n = 650,000); normalized activity (activation), % at 26.1 µM; AID 1259310; Q969H0; in the data active = normalized activity above about 1.9%;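 also: purified mutant Fbw7 with reduced substrate affinity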
GPR151 ag = activates the human receptor GPR151. Q8TDV0. PathHunter beta-arrestin GPR151 cells, luminescence. activation, % at 11.2 µM. actives 1% (n = 650,000). AID 1508602; in the data active = activation above about 4.9%
Hits are given with their value; ! = a repeat was not active.

How did COc1ccc(C(=O)Nc2nc3c(s2)CCCC3)c(OC)c1OC do in these assays?
TEAD-YAP inh: 62; MITF primary: inactive; FBW7 activator: inactive; GPR151 ag: inactive

Results for Oc1ccc(C2=Nn3c(nnc3-c3ccccc3Br)SC2)cc1O ?
TEAD-YAP inh: 52.4; MITF primary: inactive; FBW7 activator: inactive; GPR151 ag: inactive

How did Cc1cc2nccc(NC(=O)CSc3ccccc3)n2n1 do in these assays?
TEAD-YAP inh: inactive; MITF primary: inactive; FBW7 activator: 2.1; GPR151 ag: inactive

What do the screens show for `CC(=O)NC(C)CCc1ccc(-c2csc(N)n2)cc1` (centres undefined)?
TEAD-YAP inh: 36; MITF primary: inactive; FBW7 activator: inactive; GPR151 ag: inactive

Results for C/C=C/C(=O)N1c2ccc(OC)cc2C(C)=CC1(C)C ?
TEAD-YAP inh: inactive; MITF primary: inactive; FBW7 activator: inactive; GPR151 ag: inactive

How did Cc1ccc(-n2ncc3c(Oc4ccc(F)cc4)ncnc32)cc1 do in these assays?
TEAD-YAP inh: 58; MITF primary: inactive; FBW7 activator: inactive; GPR151 ag: inactive

How did Cc1ccc(C(=O)c2oc3ccc4c(C)cc(=O)oc4c3c2-c2ccccc2)cc1 do in these assays?
TEAD-YAP inh: 62; MITF primary: inactive; FBW7 activator: inactive; GPR151 ag: inactive

Results for COc1ccc(CNC(=O)N2CCC(c3nnc(C(C)C)o3)CC2)cc1OC ?
TEAD-YAP inh: inactive; MITF primary: inactive; FBW7 activator: 2.5; GPR151 ag: inactive

What do the screens show for `COc1ccc(C2=NN(C(C)=O)C(c3ccccc3)C2)cc1OC` (centres undefined)?
TEAD-YAP inh: inactive; MITF primary: inactive; FBW7 activator: inactive; GPR151 ag: inactive

Results for CCOC(=O)C1=CN(Cc2ccc(Cl)cc2)C=C(C(=O)OCC)C1c1ccccc1OC(C)C ?
TEAD-YAP inh: inactive; MITF primary: inactive; FBW7 activator: inactive; GPR151 ag: inactive

What do the screens show for `O=C(N/N=C/c1ccc(O)c(O)c1O)c1sc2ccccc2c1Cl`?
TEAD-YAP inh: inactive; MITF primary: 61; FBW7 activator: inactive; GPR151 ag: inactive

Results for COc1ccc(-c2cccc3cnc(NC4CCC(C(=O)N5CCCC5)CC4)nc23)cc1F (centres undefined) ?
TEAD-YAP inh: 83!; MITF primary: inactive; FBW7 activator: inactive; GPR151 ag: inactive

Results for CCOc1ccc(NC(C)C(=O)N/N=C/c2ccc(C)o2)cc1 (centres undefined) ?
TEAD-YAP inh: inactive; MITF primary: inactive; FBW7 activator: inactive; GPR151 ag: inactive

How did COc1cc(NS(=O)(=O)c2ccc(-c3cc(C)no3)cc2)cc(OC)c1 do in these assays?
TEAD-YAP inh: 61; MITF primary: inactive; FBW7 activator: inactive; GPR151 ag: inactive

How did Nc1[nH]ncc1-c1ccc(NC(=O)C2COc3ccc(F)cc3C2)cc1 (centres undefined) do in these assays?
TEAD-YAP inh: 47; MITF primary: inactive; FBW7 activator: inactive; GPR151 ag: inactive

Results for COc1cccc(OC)c1C(=O)N1C[C@@H]2C[C@H]1C(=O)N2c1ccccc1Cl ?
TEAD-YAP inh: 33; MITF primary: inactive; FBW7 activator: inactive; GPR151 ag: inactive

How did COc1ccc(/C=N/NC(=O)CNC(=O)c2ccccc2Br)cc1 do in these assays?
TEAD-YAP inh: inactive; MITF primary: inactive; FBW7 activator: inactive; GPR151 ag: inactive

How did CCOc1ccc(NC(=O)CN2C(=O)/C(=C3\SC(N4CCOCC4)=NC3=O)c3ccccc32)cc1 do in these assays?
TEAD-YAP inh: inactive; MITF primary: inactive; FBW7 activator: 8.4; GPR151 ag: inactive

Results for CC(C)(C)c1ccc(C2NC(=O)c3ccccc3N2)cc1 (centres undefined) ?
TEAD-YAP inh: 48; MITF primary: inactive; FBW7 activator: inactive; GPR151 ag: inactive

How did O=C1Cc2ccccc2N1C1CCN(CC(O)COc2ccccc2)CC1 (centres undefined) do in these assays?
TEAD-YAP inh: 36.0; MITF primary: inactive; FBW7 activator: inactive; GPR151 ag: inactive

What do the screens show for `COc1cc(N2CCOCC2)ccc1/C=C1\C(=O)NC(=O)N(Cc2ccco2)C1=O`?
TEAD-YAP inh: inactive; MITF primary: 66; FBW7 activator: inactive; GPR151 ag: inactive

What do the screens show for `OC1CCN(Cc2ccc3c(c2)OCO3)CC1`?
TEAD-YAP inh: inactive; MITF primary: inactive; FBW7 activator: inactive; GPR151 ag: inactive

How did O=C(CSc1nc2cc(C(=O)NCc3cccc(Cl)c3)ccc2c(=O)n1CCc1ccccc1)c1ccccc1 do in these assays?
TEAD-YAP inh: inactive; MITF primary: inactive; FBW7 activator: inactive; GPR151 ag: inactive

What do the screens show for `CCN(CC)C(=O)c1ccc2nc(NC(=O)c3ccc(N)cc3)sc2c1`?
TEAD-YAP inh: 79.9; MITF primary: inactive; FBW7 activator: inactive; GPR151 ag: inactive

Results for Cn1ccnc1SCC(=O)C12CC3CC(CC(C3)C1)C2 ?
TEAD-YAP inh: inactive; MITF primary: inactive; FBW7 activator: inactive; GPR151 ag: inactive

How did CCOc1ccc(-n2c(SCC#N)nc3c(sc(=S)n3-c3ccc(C)cc3C)c2=O)cc1 do in these assays?
TEAD-YAP inh: inactive; MITF primary: inactive; FBW7 activator: inactive; GPR151 ag: inactive

What do the screens show for `Cc1ccc(C)c(CN2C[C@@H](Sc3ccccn3)C[C@H]2C(=O)N2CCOCC2)c1`?
TEAD-YAP inh: inactive; MITF primary: inactive; FBW7 activator: inactive; GPR151 ag: inactive

What do the screens show for `COc1ccc(C2C(C#N)=C(N)N(N(C)C)C3=C2C(=O)CCC3)cc1OC` (centres undefined)?
TEAD-YAP inh: inactive; MITF primary: inactive; FBW7 activator: inactive; GPR151 ag: inactive

Results for O=S(=O)(Nc1ccc(Cl)c2cccnc12)c1ccccc1 ?
TEAD-YAP inh: 53; MITF primary: inactive; FBW7 activator: inactive; GPR151 ag: inactive

How did CCOC(=O)c1sc(NC(=O)c2cc(Cl)ccc2[N+](=O)[O-])nc1-c1ccccc1 do in these assays?
TEAD-YAP inh: inactive; MITF primary: inactive; FBW7 activator: inactive; GPR151 ag: inactive

How did Cc1cc(C(=O)O)ccc1N/C=C/C(=O)c1cccs1 do in these assays?
TEAD-YAP inh: 46; MITF primary: inactive; FBW7 activator: inactive; GPR151 ag: inactive

How did Cc1ccc2c(c1)sc(=NC(=O)c1cccs1)n2C do in these assays?
TEAD-YAP inh: 74.1; MITF primary: inactive; FBW7 activator: inactive; GPR151 ag: inactive

Results for COC(=O)[C@@H](NC(=O)c1cc(COc2c(F)cccc2F)on1)c1ccccc1 ?
TEAD-YAP inh: inactive; MITF primary: inactive; FBW7 activator: inactive; GPR151 ag: inactive

What do the screens show for `O=C(Nc1ccc(Cl)cc1)c1cc2ccccc2cc1NS(=O)(=O)c1ccccc1`?
TEAD-YAP inh: 53; MITF primary: inactive; FBW7 activator: inactive; GPR151 ag: inactive

Results for CC(C)N1CCc2c(sc(NC(=O)c3cc4ccccc4oc3=O)c2C(N)=O)C1 ?
TEAD-YAP inh: 62; MITF primary: inactive; FBW7 activator: inactive; GPR151 ag: inactive
